Source: PubChem BioAssay
Active and inactive are the calls of the source.

Tests used:
[1] = system: Plasmodium falciparum Sir2 (PF13_0152, Sir2A); assay: Plasmodium falciparum Sir2A binding compounds – biochemical, small-molecule microarray, 635 nm fluorescence, primary screen (AID 1098); settings: fluorescence 635 nm, higher = more signal;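 further: score merges spot fluorescence intensity with its signal-to-noise ratio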
[2] = probe aDKK1 binding to arrayed compounds – biochemical, biotinylated probe, 635/667 nm fluorescence, primary screen (AID 1099); settings: small-molecule microarray, higher = more signal;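 further: score merges 667nm spot fluorescence with signal to noise across triplicate slides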
[3] = probe aCHRDL2 binding to arrayed compounds – biochemical, biotinylated probe, 635/667 nm fluorescence, primary screen (AID 1100); settings: small-molecule microarray, higher = more signal
[4] = change in splice reporter luminescence, either direction, cell-based, HEK293, spliceosome inhibition project, primary screen (AID 1101); settings: HEK293 splicing luciferase reporter, 24 h, higher = more signal, called active from +8 up or from −8 down;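 further: HEK293 cells carrying a splicing-competent luciferase reporter gene; test concentration not given here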
[5] = molecular target: Fibroblast growth factor 10 (Homo sapiens) (UniProt O15520); assay: compounds binding fibroblast growth factor 10 – biochemical, small-molecule microarray, 635 nm fluorescence, primary screen (AID 1102); settings: FGF10 binding, fluorescence 635 nm, higher = more signal
Chain of Fibroblast growth factor 10 (Homo sapiens) (O15520 whole entry, looked up): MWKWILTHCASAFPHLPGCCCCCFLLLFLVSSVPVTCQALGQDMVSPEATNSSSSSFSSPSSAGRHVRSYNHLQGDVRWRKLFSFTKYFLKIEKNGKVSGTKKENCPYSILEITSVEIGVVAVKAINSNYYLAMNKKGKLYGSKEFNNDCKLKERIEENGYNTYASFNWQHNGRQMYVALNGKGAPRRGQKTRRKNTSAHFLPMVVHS

[6] = system: glycogen synthase kinase-3 (GSK3A per assay name; protocol says GSK3B); assay: compounds binding glycogen synthase kinase-3 – biochemical, small-molecule microarray, 635 nm fluorescence, GSK3A, primary screen (AID 1103); settings: fluorescence 635 nm, higher = more signal; further: the record names both GSK3A and GSK3B
[7] = molecular target: Epidermal growth factor receptor (Homo sapiens) (UniProt P00533); assay: compounds binding epidermal growth factor receptor – biochemical, small-molecule microarray, 635 nm fluorescence, primary screen (AID 1104); settings: EGFR binding, higher = more signal;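 further: score merges 667 nm emission intensity with spot signal to noise over triplicate slides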
Chain of Epidermal growth factor receptor (Homo sapiens) (P00533 whole entry, looked up): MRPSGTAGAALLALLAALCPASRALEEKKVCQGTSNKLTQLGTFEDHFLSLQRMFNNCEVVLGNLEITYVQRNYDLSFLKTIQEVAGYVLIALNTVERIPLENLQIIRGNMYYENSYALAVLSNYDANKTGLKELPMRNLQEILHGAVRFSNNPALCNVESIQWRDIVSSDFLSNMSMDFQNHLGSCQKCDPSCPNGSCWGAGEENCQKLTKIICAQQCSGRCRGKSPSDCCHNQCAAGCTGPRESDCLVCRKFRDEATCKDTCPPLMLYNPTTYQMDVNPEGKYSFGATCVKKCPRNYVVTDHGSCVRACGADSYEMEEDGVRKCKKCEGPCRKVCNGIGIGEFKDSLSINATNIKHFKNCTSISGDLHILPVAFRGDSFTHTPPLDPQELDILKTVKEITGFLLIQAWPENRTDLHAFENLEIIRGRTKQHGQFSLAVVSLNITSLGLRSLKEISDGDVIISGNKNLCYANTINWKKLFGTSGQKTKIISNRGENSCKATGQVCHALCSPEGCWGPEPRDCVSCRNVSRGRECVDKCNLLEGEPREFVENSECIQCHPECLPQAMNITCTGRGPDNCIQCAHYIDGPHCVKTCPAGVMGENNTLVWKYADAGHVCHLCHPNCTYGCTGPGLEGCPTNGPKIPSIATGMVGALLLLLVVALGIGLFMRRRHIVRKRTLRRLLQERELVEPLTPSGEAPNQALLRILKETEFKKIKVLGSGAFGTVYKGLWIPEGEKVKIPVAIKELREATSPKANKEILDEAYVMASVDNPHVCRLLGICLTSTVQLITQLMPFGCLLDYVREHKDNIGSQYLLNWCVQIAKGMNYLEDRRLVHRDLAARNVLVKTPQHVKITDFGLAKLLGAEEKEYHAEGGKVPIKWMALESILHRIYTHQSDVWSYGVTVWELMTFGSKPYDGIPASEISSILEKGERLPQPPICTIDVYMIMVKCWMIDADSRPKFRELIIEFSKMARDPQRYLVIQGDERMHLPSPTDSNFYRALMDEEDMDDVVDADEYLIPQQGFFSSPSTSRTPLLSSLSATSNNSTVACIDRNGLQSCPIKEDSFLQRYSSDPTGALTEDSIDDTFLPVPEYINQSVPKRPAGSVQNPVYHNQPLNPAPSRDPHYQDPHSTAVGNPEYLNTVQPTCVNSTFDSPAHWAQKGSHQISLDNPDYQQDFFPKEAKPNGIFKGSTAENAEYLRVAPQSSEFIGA

[8] = molecular target: Follistatin-related protein 3 (Homo sapiens) (UniProt O95633); assay: compounds binding follistatin-related protein 3 – biochemical, small-molecule microarray, 635 nm fluorescence, primary screen (AID 1105); settings: FSTL3 binding, higher = more signal;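 further: score merges emission near 667 nm and signal to noise per printed spot across three slides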
Chain of Follistatin-related protein 3 (Homo sapiens) (O95633 whole entry, looked up): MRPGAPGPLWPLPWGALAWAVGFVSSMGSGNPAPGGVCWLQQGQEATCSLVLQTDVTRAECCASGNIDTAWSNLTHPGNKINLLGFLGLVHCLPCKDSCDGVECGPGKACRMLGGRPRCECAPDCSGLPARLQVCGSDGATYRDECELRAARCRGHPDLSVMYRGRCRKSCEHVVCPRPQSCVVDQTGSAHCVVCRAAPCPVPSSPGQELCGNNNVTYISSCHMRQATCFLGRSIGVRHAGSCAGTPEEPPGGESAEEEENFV

[9] = molecular target: Dickkopf-related protein 1 (Homo sapiens) (UniProt O94907); assay: small molecules binding DKK1 protein – biochemical, small-molecule microarray, 635 nm fluorescence scan, primary screen (AID 1106); settings: higher = more signal;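 further: score merges emission near 667 nm with signal to noise over three replicate slides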
Chain of Dickkopf-related protein 1 (Homo sapiens) (O94907 whole entry, looked up): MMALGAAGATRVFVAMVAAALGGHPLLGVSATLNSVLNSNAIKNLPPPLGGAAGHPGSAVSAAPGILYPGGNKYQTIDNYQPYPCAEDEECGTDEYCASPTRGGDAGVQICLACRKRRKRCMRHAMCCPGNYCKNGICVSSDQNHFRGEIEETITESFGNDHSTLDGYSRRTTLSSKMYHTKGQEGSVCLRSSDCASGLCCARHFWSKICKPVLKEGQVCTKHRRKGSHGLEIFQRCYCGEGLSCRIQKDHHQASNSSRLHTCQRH

[10] = system: Inhibin beta A chain (activin A); assay: small molecules binding activin A – biochemical, small-molecule microarray, 635 nm fluorescence scan, primary screen (AID 1107); settings: INHBA, higher = more signal;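 further: mouse activin A protein probed at 4.33 µg/mL on printed slides; score merges bound-protein fluorescence near 667 nm with spot signal-to-noise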
[11] = system: Human papillomavirus type 1a protein E7 (residues 44-93); assay: small molecules binding HPV E7 44-93 – biochemical, small-molecule microarray, residues 44-93, 635 nm fluorescence, primary screen (AID 1108); settings: fluorescence 635 nm, higher = more signal;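 further: E7 fragment applied at 1 µg/mL in TBST for 1 h at 4 C; score combines spot fluorescence with its signal to noise ratio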
[12] = hepatitis C replication reporter changes, two-sided – Huh7 cells, luciferase reporter, HCV replication inhibitor project, primary screen (AID 1109); settings: Huh7 HCV replicon luciferase reporter, 48 h; higher = more signal;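 further: huh7 hepatoma cells harbouring a luciferase neomycin HCV replicon reporter; luciferase luminescence as measure of HCV replicon replication; test concentration not given here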
[13] = molecular target: Left-right determination factor 2 (Homo sapiens) (UniProt O00292); assay: small molecules binding LEFTY2 protein – biochemical, small-molecule microarray, 635 nm fluorescence scan, primary screen (AID 1110); settings: higher = more signal
Chain of Left-right determination factor 2 (Homo sapiens) (O00292 whole entry, looked up): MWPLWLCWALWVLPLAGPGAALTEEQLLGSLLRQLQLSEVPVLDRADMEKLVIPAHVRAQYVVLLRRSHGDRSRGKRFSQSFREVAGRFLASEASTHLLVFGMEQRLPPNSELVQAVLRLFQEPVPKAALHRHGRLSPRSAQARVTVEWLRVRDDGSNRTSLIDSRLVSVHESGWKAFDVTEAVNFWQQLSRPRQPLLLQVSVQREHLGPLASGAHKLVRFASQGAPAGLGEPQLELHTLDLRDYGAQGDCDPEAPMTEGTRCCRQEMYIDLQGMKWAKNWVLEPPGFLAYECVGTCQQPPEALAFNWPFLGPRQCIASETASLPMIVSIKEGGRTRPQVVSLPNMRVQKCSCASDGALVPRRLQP

[14] = molecular target: Calmodulin-1 (Homo sapiens) (UniProt P0DP23); assay: small molecules binding calmodulin-1 with EGTA – biochemical, small-molecule microarray, Cy5-labelled CALM1, profiling panel (AID 1111); settings: Cy5-CALM1 binding fluorescence, higher = more signal;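 further: labelled calmodulin applied in Tris saline Tween buffer holding calcium plus EGTA and DTT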
[15] = molecular target: Calmodulin-1 (Homo sapiens) (UniProt P0DP23); assay: small molecules binding Ca-loaded calmodulin-1 – biochemical, small-molecule microarray, Cy5-labelled CALM1, plus calcium, artefact control for SMM control-protein annotation, profiling panel (AID 1112); settings: Cy5-CALM1 binding fluorescence, higher = more signal;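 further: score merges spot fluorescence with signal to noise from triplicate slides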
[16] = probe aWnt5a binding to arrayed compounds – biochemical, biotinylated probe, 635/667 nm fluorescence, primary screen (AID 1113); settings: small-molecule microarray, higher = more signal;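 further: score merges 667 nm fluorescence intensity with signal-to-noise per printed feature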
[17] = probe aShh binding to arrayed compounds – biochemical, biotinylated probe, 635/667 nm fluorescence, primary screen (AID 1114); settings: small-molecule microarray, higher = more signal;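 further: probe is biotin-labelled aShh protein from a stem cell growth factor screen; measures binding of labelled protein to compounds printed on the slide; score merges feature fluorescence at 667 nm with signal-to-noise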
[18] = probe aNog binding to arrayed compounds – biochemical, biotinylated probe, 635/667 nm fluorescence, primary screen (AID 1115); settings: small-molecule microarray, higher = more signal;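 further: probe is biotinylated aNog protein used at 0.15 µg/mL for 1 h at 4 C; z-score combines 667 nm fluorescence of each spot with its signal to noise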
[19] = molecular target: Torsin-1A-interacting protein 1 (Homo sapiens) (UniProt Q5JTV8); assay: compound microarray binding of lysate hLAP1 – cell lysate, small-molecule microarray, COS7 lysate, 635/667 nm fluorescence, primary screen (AID 1116); settings: 635 nm fluorescence, higher = more signal
Chain of Torsin-1A-interacting protein 1 (Homo sapiens) (Q5JTV8 whole entry, looked up): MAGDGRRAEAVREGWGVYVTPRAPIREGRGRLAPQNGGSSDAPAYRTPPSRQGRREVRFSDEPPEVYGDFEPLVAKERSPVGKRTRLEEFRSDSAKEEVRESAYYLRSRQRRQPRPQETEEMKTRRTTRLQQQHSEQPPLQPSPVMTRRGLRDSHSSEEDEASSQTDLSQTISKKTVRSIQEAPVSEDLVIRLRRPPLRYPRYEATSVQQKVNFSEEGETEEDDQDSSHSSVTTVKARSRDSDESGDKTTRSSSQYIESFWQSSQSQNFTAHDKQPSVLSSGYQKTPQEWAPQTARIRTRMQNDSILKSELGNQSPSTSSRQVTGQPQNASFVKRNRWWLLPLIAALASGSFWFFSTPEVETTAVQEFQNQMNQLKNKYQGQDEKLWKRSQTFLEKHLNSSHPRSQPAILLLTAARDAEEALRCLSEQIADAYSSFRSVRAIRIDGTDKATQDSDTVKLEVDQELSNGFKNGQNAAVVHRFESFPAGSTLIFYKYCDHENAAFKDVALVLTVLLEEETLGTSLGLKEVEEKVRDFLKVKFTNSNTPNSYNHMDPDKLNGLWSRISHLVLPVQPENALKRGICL

[20] = molecular target: Alpha-bungarotoxin (Bungarus multicinctus) (UniProt P60615); assay: compounds binding labelled alpha-BTX control protein – biochemical, small-molecule microarray, Alexa647 label, 635/667 nm fluorescence, artefact control for SMM control protein annotation, profiling panel (AID 1117); settings: alpha-BTX-A647 binding fluorescence, higher = more signal
Chain of Alpha-bungarotoxin (Bungarus multicinctus) (P60615 whole entry, looked up): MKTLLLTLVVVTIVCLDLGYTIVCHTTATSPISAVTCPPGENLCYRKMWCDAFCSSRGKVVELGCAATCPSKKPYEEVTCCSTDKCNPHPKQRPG

| Compound | composite z-score [1] | composite z-score [2] | composite z-score [3] | z-score [4] | composite z-score [5] | composite z-score [6] | composite z-score [7] | composite z-score [8] | composite z-score [9] | composite z-score [10] | composite z-score [11] | z-score [12] | composite z-score [13] | composite z-score [14] | composite z-score [15] | composite z-score [16] | composite z-score [17] | composite z-score [18] | composite z-score [19] | composite z-score [20] |
| --- | --- | --- | --- | --- | --- | --- | --- | --- | --- | --- | --- | --- | --- | --- | --- | --- | --- | --- | --- | --- |
| CC(C)C[C@@H]1NC(=O)[C@@H]2C[C@H](C(=O)NCc3ccc(F)cc3)[C@H](c3cccc(OCCO)c3)N2C1=O | 1.52 | -0.23 | 0.0811 | -0.177 (inactive) | 1.2 | 0.615 | 0.284 | 0.946 | 0.322 | -0.19 | 0.0179 | -0.992 | 0.0533 | 0.217 | 0.0115 | -0.31 | 0.147 | -0.0315 | 0.172 | -0.41 |
| C=CCC(OC(C)=O)[C@@H]1[C@@H](N(Cc2cccc3ccccc23)C(=O)c2ccc(-c3ccccc3)cc2)c2cc(OCCCO)ccc2N1C(=O)c1ccc2ccccc2c1 (stereo not given in full) | -0.101 | 0.25 | 0.357 | -0.157 (inactive) | 0.0842 | 0.293 | 0.24 | 0.476 | -0.601 | 1.28 | 0.564 | 0.098 | -0.164 | 0.268 | 0.544 | -0.0196 | -0.0709 | 0.223 | 0.923 | -0.0516 |
| C=CCNC(=O)[C@H]1[C@@H]2C(=O)O[C@@H](c3ccccc3)[C@@H](c3ccccc3)N2[C@@H](c2ccccc2OCCO)[C@]12C(=O)Nc1ccc(C#CCCO)cc12 | 0.932 | -0.0856 | 0.784 | -0.411 (inactive) | 1.66 | -1.03 | -0.281 | 0.229 | 1.97 | 0.479 | 1.39 | -2.26 | 0.607 | -0.231 | -0.09 | 0.0357 | -0.206 | 0.0703 | 0.567 | 0.365 |
| NC(=O)NCC#Cc1ccc2c(c1)[C@]1(C(=O)N2)[C@H](c2ccc(O)cc2)N2[C@H](c3ccccc3)[C@H](c3ccccc3)OC(=O)[C@H]2[C@@H]1C(=O)O | -0.0693 | -0.173 | 0.617 | 0.307 (inactive) | -0.114 | -0.928 | -0.683 | -0.966 | -1.22 | -0.203 | -0.0303 | -0.708 | -1.09 | 0.342 | 0.521 | -0.185 | -0.42 | -0.0683 | -0.354 | -0.27 |
| NC(=O)[C@@H]1[C@H]2C(=O)O[C@H](c3ccccc3)[C@H](c3ccccc3)N2[C@H](c2ccc(O)cc2)[C@@]12C(=O)Nc1ccccc12 | 0.0555 | -0.109 | 0.798 | -0.936 (inactive) | -0.433 | -1.04 | -0.49 | -1.06 | -1.91 | -0.638 | 0.812 | -1.1 | -2.27 | -0.395 | -0.127 | -0.127 | -0.0553 | 0.264 | -1.02 | -0.674 |
| C[C@H]1C2[C@H](Cc3ccccc3)NC(=O)[C@]23C(=O)N[C@H](Cc2ccccc2)C(=O)N2CCC[C@H]2C(=O)NC/C=C\C/C=C/C3[C@@H]2O[C@]12C (stereo not given in full) | 0.901 | -0.0646 | -0.19 | -0.925 (inactive) | 0.428 | -0.298 | -0.0282 | 0.801 | 0.299 | 0.946 | -0.355 | 0.255 | 0.203 | -0.404 | -0.863 | -0.0165 | -0.0146 | -0.0003 | 0.0015 | 1.18 |
| C=C(COC)C(=O)CC[C@@H](OC(C)=O)c1ccc(CO)o1 | 1.38 | 0.0244 | -0.45 | 0.264 (inactive) | 1.24 | 0.139 | -0.42 | 1.52 | 1.48 | 1.38 | -0.363 | -0.0928 | 0.747 | -0.401 | -0.515 | -0.0572 | -0.123 | 0.0139 | 0.55 | -0.0178 |
| COCCOC(=O)N1C(=O)[C@@]2(c3cc(C#CC4(O)CCCCCC4)ccc31)[C@H](c1ccc(OCCO)cc1)N1[C@H](c3ccccc3)[C@H](c3ccccc3)OC(=O)[C@H]1[C@@H]2C(=O)N1CCN(c2ncccn2)CC1 | 1 | -0.165 | 0.107 | -0.201 (inactive) | 1.11 | 1.28 | 0.334 | 1.06 | 0.48 | 0.0414 | 1.43 | -1.77 | 0.419 | 0.795 | 0.124 | 0.0044 | -0.147 | 0.106 | 0.667 | 1.19 |
| [N-]=[N+]=NCc1ccccc1[C@@H]1OC(c2ccc(OCCCO)cc2)=N[C@]1(Cc1ccccc1)C(N)=O | 1.01 | 0.758 | 0.864 | -1.16 (inactive) | 1.42 | 1.3 | -0.592 | 0.881 | -0.117 | 0.857 | 1.45 | -1.3 | -0.33 | 2.2 | 1.02 | -0.0286 | 0.365 | 1.14 | -0.402 | 2.14 |
| C=CCNC(=O)[C@@H]1[C@H]2C(=O)O[C@H](c3ccccc3)[C@H](c3ccccc3)N2[C@H](c2ccc(OCCO)cc2)[C@@]12C(=O)Nc1ccc(C#CCC(C(=O)OC)C(=O)OC)cc12 | 1.7 | 0.264 | 0.171 | -0.646 (inactive) | 1.23 | 1.27 | -0.122 | 0.753 | 0.335 | 0.614 | 0.637 | -2.18 | 0.608 | 0.263 | -0.224 | 0.105 | 0.147 | 0.914 | 1.19 | 1.8 |
